# The sample as a whole holds a higher share of hits than the screen did.
# SF-1 inh: blocks the human nuclear receptor SF-1; 65,000 tested, 0.55% active; CHO-K1 Gal4-SF-1 LBD luciferase reporter; inhibition, % at 10 µM; AID 525; Q13285;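 active = inhibition above the mean inhibition of all tested compounds plus 3 SD, cut at about 48% in these data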;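 also: 0% = SF-1 transfected cells with DMSO and 100% = mock-transfected cells lacking SF-1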
# Target sequence (Q13285 whole entry, looked up, the tested form may be a part): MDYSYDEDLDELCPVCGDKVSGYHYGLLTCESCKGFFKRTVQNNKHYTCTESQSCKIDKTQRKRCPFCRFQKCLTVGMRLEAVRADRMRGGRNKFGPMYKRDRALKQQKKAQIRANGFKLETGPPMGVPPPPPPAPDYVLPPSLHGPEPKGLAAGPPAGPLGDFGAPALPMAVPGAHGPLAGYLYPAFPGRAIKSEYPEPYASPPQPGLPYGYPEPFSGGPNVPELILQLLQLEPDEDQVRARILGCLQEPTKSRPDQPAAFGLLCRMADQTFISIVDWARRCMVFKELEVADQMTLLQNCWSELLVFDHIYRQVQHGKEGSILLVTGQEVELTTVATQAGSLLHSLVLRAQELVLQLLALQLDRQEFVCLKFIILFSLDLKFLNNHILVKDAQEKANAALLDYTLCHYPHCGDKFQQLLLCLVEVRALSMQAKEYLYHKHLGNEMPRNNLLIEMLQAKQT
# Numbers without * were called inactive.
SMILES,SF-1 inh
CC1CCN(CCCNC(=O)c2ccc(CS(=O)(=O)Cc3ccccc3F)o2)CC1,-7.7
CCCCOc1ncnc2c1[nH]c1ccc(F)cc12,49.9*
CCN(CC)c1ccc2cc(NC(=O)CCC(=O)O)c(=O)oc2c1,59.3*
COc1ccc(-n2ncc3c(N4CCCCC4)ncnc32)cc1,83.9*
CCOc1ccccc1C(=O)N1CCN(c2cccc(Cl)c2)CC1,55.2*
CCOC(=O)c1c(C)[nH]c(C(=O)COC(=O)CNC(=O)C2CCCCC2)c1C,0.4
COc1ccc(CNC(=O)C2CCCN(S(=O)(=O)c3cnc[nH]3)C2)cc1 (stereo not given),-5.4
c1ccc2c(c1)oc1c(Nc3ccc(CN4CCOCC4)cc3)ncnc12,-54.0
CC(=O)NC1(C(F)(F)F)NC(=O)N(CC(C)C)C1=O (stereo not given),3.7
COc1cccc(N2CCN(c3ncnc4c3[nH]c3ccc(F)cc34)CC2C)c1 (stereo not given),96.1*
COc1ccc2nc(NC(=O)CN(c3ccc(C)cc3)S(=O)(=O)c3c(C)nn(C)c3C)sc2c1,4.9
c1ccc2c(c1)CCN(c1ncnc3c1[nH]c1ccccc13)C2,85.7*
Cc1cnc(NC(=O)CSc2nnc(COc3c(C)cccc3C)o2)s1,1.2
CCCc1nc(-c2ccc(-c3ccc(F)cc3)cc2)no1,-53.3
Cn1c(-n2c(-c3ccco3)nc3ccccc3c2=O)nc2ccccc21,15.1
Cc1cccc(CN2CCN(CC(=O)NCc3ccc(F)cc3)C2=O)c1,2.7
Cc1ccc(C)c(S(=O)(=O)c2c(N)n(/N=C/c3ccco3)c3nc4ccccc4nc23)c1,15.2
COc1cc(NC(=O)CN2C(=O)c3ccccc3C2=O)c(C(=O)O)cc1OC,-3.6
Cc1c(C(=O)O)oc2ccc(S(=O)(=O)NCc3ccc4c(c3)OCO4)cc12,-4.1
COC(=O)Sc1nnc(-c2ccc(Br)cc2)o1,4.4
O=S(=O)(NCc1cn2ccsc2n1)c1ccc(Oc2ccccc2)cc1,51.9*
O=C(NCCN1CCCCCC1)C1CCC(CNS(=O)(=O)c2cccc3cccnc23)CC1 (stereo not given),-2.7
O=C(CCCC(=O)N(CC(=O)NC1CCCCC1)CC1CCCO1)Nc1ccccn1 (stereo not given),-1.0
Cc1cc(C)nc(NCC(O)CNc2ccccc2Cl)n1 (stereo not given),0.7
CCN(CC)c1ccc2cc(-c3nnc(-c4ccncc4)o3)c(=O)oc2c1,-73.2
SMILES,SF-1 inh
CN1/C(=C/C(=O)c2nc(S(C)(=O)=O)ncc2Cl)C(C)(C)c2ccccc21,60.6*
CCO/C=C/C(O)(CNC(=O)COc1ccccc1F)C(F)(F)F (stereo not given),7.9
COc1cc2nc(=S)n3[nH]c(CCn4nc(C)cc4C)nc3c2cc1OC,60.6*
c1ccc(N2CCN(c3nc4cc5c(cc4s3)OCCO5)CC2)cc1,-61.4
CC(C)(C)c1ccc(-c2cc(N)n[nH]2)cc1,48.2*
CCN(CC)CCn1c(NCc2cccc(OC)c2)nc2ccccc21,3.3
Cc1noc(C)c1COC(=O)c1cc2c3ccccc3n(C)c2s1,0.7
O=C(Nc1ccc(-c2cn3ccsc3n2)cc1)c1ccc(F)c(S(=O)(=O)N2CCOCC2)c1,-57.1
Cc1ccccc1NC(=O)CSc1[nH]c(=O)cc(C)c1C#N,0.0
CNC(=O)CCc1nc(-c2ccc(C(C)(C)C)cc2)no1,87.6*
O=c1c(-c2ccc(F)cc2)coc2c3c(ccc12)OCCO3,-62.7
Clc1cc(Cl)c2nc(N3CCOCC3)sc2c1,-57.5
CN1CCN(c2ccc(NC(=O)c3ccc4c(c3)OCO4)cc2)CC1,-61.1
O=c1[nH]c(CN2CCN(Cc3ccccc3)CC2)nc2sc3c(c12)CCC3,-4.6
O=C(NCC1CCCO1)c1cccc(-n2cnnn2)c1 (stereo not given),12.5
O=C(NCCCn1ccnc1)c1cc(-c2cccs2)on1,-67.0
COc1cccc(OCCN2CCN(c3ncnc4c3cnn4-c3ccccc3)CC2)c1,5.6
CC(C)CCn1c(CN2CCN(c3cccc(Cl)c3)CC2)nc2c1c(=O)n(C)c(=O)n2C,-5.9
COc1ccc(C(NC(C)=O)c2ccc3cccnc3c2O)c(OC)c1 (stereo not given),82.2*
CS(=O)(=O)c1ccc2nc(NC(=O)c3ccco3)sc2c1,-74.4
CCCCOc1ccc(S(=O)(=O)Nc2cccnc2)cc1,49.3*
O=C(CCC(=O)c1ccc[nH]1)c1ccc(Cl)cc1,-51.9
COc1ccc(Cl)c(Cn2c(NCc3ccco3)nc3c2c(=O)n(C)c(=O)n3C)c1,49.4*
CCN(CC)C(=O)c1cc(-c2ccc(Br)cc2)on1,-55.8
CCOC(=O)c1sc(NC(=O)c2ccc3ncsc3c2)nc1C,-76.5
SMILES,SF-1 inh
CC(C)c1ccc(NC(=O)C2CCCN(S(=O)(=O)c3cnc[nH]3)C2)cc1 (stereo not given),-5.6
CCn1cc(Br)c(C(=O)Nc2ccc(F)c(Cl)c2)n1,-35.2
CS(=O)(=O)N1CCN(c2ccccc2NC(=O)Cc2ccccc2)CC1,0.7
CCCc1cc(=O)n2[nH]c(-c3ccc(Br)cc3)cc2n1,-111.6
CCOc1ccccc1C(=O)N1CCN=C1SC,5.9
C=C(C)Cn1c(C2CC(=O)N(c3ccccc3F)C2)nc2ccccc21 (stereo not given),-3.4
Cc1ccc2c(COC(=O)C3=COCCO3)cc(=O)oc2c1,-67.3
O=c1[nH]c2ccccc2nc1-c1cccs1,-54.2
Cc1cc(C)nc(NC2=NCC(=O)N2c2ccc3c(c2)OCCO3)n1,12.0
CCC(C)[C@H](NC(=O)NCc1cccs1)C(=O)O (stereo not given in full),-16.8
CCOC(=O)C1CCN(S(=O)(=O)c2c(C)[nH]c(=O)[nH]c2=O)CC1,-10.0
CCN(CC)Cc1c[nH]c2c(C(=O)OC)cccc12,-9.1
c1cn(CC2(Cn3ccnc3)COC2)cn1,-7.6
CCSc1nnc(NC(=O)c2ccccn2)s1,55.4*
CC1(C)CNC(=O)C=C(c2ccccc2)C1,-0.6
COc1ccc(-c2nc(CSCC(=O)NCc3ccco3)c(C)o2)cc1,69.4*
O=C(CSc1nnc(-c2cccnc2)n1Cc1ccco1)N1c2ccccc2Sc2ccccc21,10.6
CC(=O)C1=C(C)OC(N)=C(C#N)C1c1ccco1 (stereo not given),-3.4
COc1ccc(-n2nc(C(=O)NCc3ccco3)c3c4ccccc4n(C)c3c2=O)cc1,26.2
O=S1(=O)C=C(Sc2nc3ccccc3s2)c2ccccc21,93.2*
Cc1ccc(OCc2nc(-c3ccccc3)no2)c(C)c1,-58.8
O=C1CCN(Cc2nnnn2CC2CCCO2)c2ccccc2N1 (stereo not given),3.2
O=C(NC1CCCCC1)c1ccc(S(=O)(=O)N2CCCCC2)cc1,-14.1
Cc1cccc(NC(=O)c2cc3ccccc3c(=O)o2)n1,-64.6
COc1cccc(-c2c(NC(=O)c3ccco3)n(-c3ccc(C)cc3)nc(C)c2=O)c1,16.7
SMILES,SF-1 inh
Oc1ccc(-c2nnc(SCC3CCCCC3)o2)cc1,-63.7
CCOc1ccc(-c2cc(CCCC(=O)Nc3cc(OC)ccc3OC)no2)cc1,56.8*
Cc1nc(CNS(=O)(=O)c2ccc3ccccc3c2)cs1,10.6
COC(=O)C(Cc1ccc(O)cc1)NC(=O)c1ccccc1OC (stereo not given),-2.8
O=C(NCc1ccc(F)cc1)c1noc2c1CCCC2,3.3
CCCOCCOC(=O)c1[nH]c2c(c1C)C(=O)CC(c1cc(OC)ccc1OC)C2 (stereo not given),31.0
O=C(C1CC1)N1CCN=C1SCc1cccc(F)c1,1.0
COc1ccc(-n2c(C)cc(C(=O)Cn3c(NCCO)nc4ccccc43)c2C)cc1,-9.5
CC(C)(C)c1cc(CN2CCCC(O)C2)c(O)c(C(C)(C)C)c1 (stereo not given),14.1
Cc1cc(C)nc(SCC(=O)N2CCCCC2)n1,7.7
